The entries come from a sample that favours hits as a whole.
miR122 inh: miR-122 suppressors via Renilla sensor increase, primary screen, cell-based, Huh7 psiCHECK-miR122, Renilla luciferase, single point; actives 0.14% (n = 340,000); activation, % at 12.5 µM; 48 h;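 active means mean activation of 30% or more, with every replicate also reaching 30%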;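 further: 0% = median of neutral control wells and 100% = median of positive control wells; higher luciferase signal means stronger suppression of miR-122 activity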
Active calls of the source: *.

SMILES	miR122 inh
C[C@@H]1CN([C@@H](C)CO)S(=O)(=O)c2ccc(-c3cccc(C#N)c3)cc2O[C@@H]1CN(C)C(=O)Nc1ccccc1F	-28
Cc1cc(C(F)F)n2ncc(C(=O)NCCc3ccccc3Cl)c2n1	33*
C[C@@H]1CN([C@@H](C)CO)S(=O)(=O)c2ccc(-c3ccc(C(=O)N(C)C)cc3)cc2O[C@@H]1CN(C)C(=O)C1CCC1	40*
COc1ccc(C#Cc2cnc3c(c2)C(=O)N([C@H](C)CO)C[C@H](C)[C@H](CN(C)CC2CCOCC2)O3)cc1	-5
CC(C)CC#Cc1ccc2c(c1)O[C@H](CN(C)C(=O)c1ccccc1)[C@H](C)CN([C@H](C)CO)S2(=O)=O	42*
CCC(=O)Nc1ccc2c(c1)OC[C@@H](C)N(C(=O)c1ccncc1)C[C@@H](C)[C@H](OC)CN(C)C2=O	1
C[C@H](CO)N1C[C@H](C)[C@@H](CN(C)C(=O)Cc2ccccn2)Oc2ncc(/C=C/c3ccccc3)cc2C1=O	5
O=C(C1CCCCC1)N1[C@H](CO)[C@@H]2c3ccccc3N(S(=O)(=O)c3ccccc3)C[C@@H]21	-96
C[C@@H]1CN([C@H](C)CO)C(=O)Cc2cc(NC(=O)Nc3ccc(C(F)(F)F)cc3)ccc2O[C@@H]1CN(C)C(=O)Nc1cccc2ccccc12	-112
COc1cccc(-c2cnc3c(c2)C(=O)N([C@H](C)CO)C[C@@H](C)[C@H](CN(C)Cc2cccnc2)O3)c1	2
C[C@@H]1CN([C@H](C)CO)C(=O)Cc2cc(NC(=O)Nc3ccccc3)ccc2O[C@@H]1CN(C)C(=O)Nc1cccc2ccccc12	-97
COC(=O)c1c(N)nc(C)n1-c1ccc(OC)cc1	34*
COc1ccccc1-c1ccc2c(c1)O[C@@H](CN(C)S(=O)(=O)c1ccccc1)[C@H](C)CN([C@H](C)CO)S2(=O)=O	-9
CO[C@H]1CN(C)C(=O)c2cc(NC(C)=O)ccc2OC[C@H](C)N(C(=O)c2ccccc2)C[C@@H]1C	1
COc1cccc(-c2cnc3c(c2)C(=O)N([C@H](C)CO)C[C@H](C)[C@@H](CN(C)CC2CCOCC2)O3)c1	5
O=C(Nc1ccc(N2CCOCC2)c(S(=O)(=O)Nc2cc(Cl)ccc2Cl)c1)c1cccnc1	-325
CO[C@@H]1CN(C)C(=O)c2cc(NC(=O)Cc3ccccc3)ccc2OC[C@H](C)N(C)C[C@H]1C	0
C[C@H]1CN([C@@H](C)CO)C(=O)c2cc(C#Cc3ccccn3)cnc2O[C@@H]1CN(C)CC1CCOCC1	0
CCCC#Cc1cnc2c(c1)C(=O)N([C@@H](C)CO)C[C@@H](C)[C@@H](CN(C)C(=O)Cc1ccccc1)O2	-2
CCCCC(=O)NC(c1ccccc1OC)c1ccc2cccnc2c1O (centres undefined)	46*
C[C@H](CO)N1C[C@H](C)[C@H](CN(C)Cc2ccc(C(=O)Nc3ccccc3N)cc2)Oc2ccc(NC(=O)C3CC3)cc2CC1=O	-165
COc1ccc(NC(=O)Nc2ccc3c(c2)C(=O)N([C@@H](C)CO)C[C@H](C)[C@H](CN(C)Cc2ccc(C(F)(F)F)cc2)O3)cc1	-150
C[C@@H]1CN([C@H](C)CO)C(=O)c2cc(C3=CCCCC3)cnc2O[C@@H]1CN(C)C(=O)Cc1ccccc1	0
COCC(=O)Nc1ccc2c(c1)C(=O)N(C)[C@@H]1CC[C@@H](CC(=O)NC3CCCC3)O[C@H]1CO2	53*
COc1ccc(NS(=O)(=O)c2cc(NC(=O)c3ccc(F)cc3)ccc2OC)cc1	-108
SMILES	miR122 inh
C[C@@H]1CN([C@@H](C)CO)S(=O)(=O)c2ccc(-c3ccccc3)cc2O[C@@H]1CN(C)Cc1cncnc1	1
COC(=O)C[C@H]1CC[C@H]2[C@H](COc3ccc(NC(=O)NC(C)C)cc3C(=O)N2C)O1	50*
C[C@H]1CN([C@@H](C)CO)C(=O)c2cc(C#Cc3ccc(F)cc3)cnc2O[C@@H]1CN(C)C(=O)c1ccccc1F	0
FC(F)(F)c1cc(CCN2CCNC[C@@H]2CC2CCCCC2)cc(C(F)(F)F)c1	38*
C[C@@H]1CN([C@@H](C)CO)C(=O)c2cc(/C=C/c3ccccc3)cnc2O[C@@H]1CN(C)C(=O)C1CCC1	-2
C[C@@H]1CN([C@H](C)CO)S(=O)(=O)c2ccc(-c3cncnc3)cc2O[C@H]1CN(C)Cc1ccccc1	-4
C[C@H](CO)N1C[C@H](C)[C@@H](CN(C)Cc2ccccc2)Oc2ncc(-c3cncnc3)cc2C1=O	-4
COc1cccc(C(=O)Nc2ccc3c(c2)C(=O)N(C)[C@H]2CC[C@H](CC(=O)NCc4ccc(F)cc4)O[C@@H]2CO3)c1	53*
COCC#Cc1cnc2c(c1)C(=O)N([C@H](C)CO)C[C@H](C)[C@H](CN(C)C(=O)Cc1ccccc1)O2	-11
Cc1ccc(-c2ccc3c(c2)O[C@H](CN(C)C(=O)CC2CC2)[C@H](C)CN([C@H](C)CO)S3(=O)=O)cc1	40*
Cc1ccccc1OCC(=O)NNC(=O)Nc1ccc(Cl)cc1	-144
C[C@@H]1CN([C@@H](C)CO)S(=O)(=O)c2ccc(/C=C/c3ccccc3)cc2O[C@@H]1CN(C)C(=O)NC1CCCCC1	41*
CCC(=O)Nc1ccc2c(c1)OC[C@@H](C)NC[C@H](C)[C@@H](OC)CN(C)C2=O	-2

Screening results as filed in PubChem.
